TRHR agonist = qHTS for Small Molecule Agonists and Allosteric Enhancers of Human TRH Receptor: Primary Screen for Agonists. AID 493084, 2011. actives 0.18% (n = 360,000). Thyrotropin-releasing hormone receptor (Homo sapiens), P34981. TRHR cells, calcium flux fluo-8, FDSS agonist mode. activation, % at 2 µM; further: 0% is about no effect
Target sequence (P34981 whole entry, looked up): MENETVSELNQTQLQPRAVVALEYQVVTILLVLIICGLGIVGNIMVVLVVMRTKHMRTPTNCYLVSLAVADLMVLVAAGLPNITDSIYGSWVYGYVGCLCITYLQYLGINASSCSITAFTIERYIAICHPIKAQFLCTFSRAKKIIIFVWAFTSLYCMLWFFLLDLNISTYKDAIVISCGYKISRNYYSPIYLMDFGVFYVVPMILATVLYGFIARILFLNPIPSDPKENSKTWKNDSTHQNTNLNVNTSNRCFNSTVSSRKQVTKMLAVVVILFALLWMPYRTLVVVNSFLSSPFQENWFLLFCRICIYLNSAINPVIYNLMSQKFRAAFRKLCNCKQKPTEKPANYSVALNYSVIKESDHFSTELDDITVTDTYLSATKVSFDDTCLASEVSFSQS
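Read-out: compound-evoked intracellular calcium rise in TRHR cells, fluo-8 dye, kinetic FDSS fluorescence at 1 s/cycle following a 10-cycle baseline. Cells cultured overnight before dye loading (30 min–1.5 h, RT).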
D1 agonist = Allosteric Agonists of the Human D1 Dopamine Receptor: qHTS. AID 504660, 2011. activation, % at 2 µM. actives 1% (n = 360,000). HEK293 T-REx D1 cells, calcium flux, agonist mode; further: 0% is about no effect
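Tetracycline-induced HEK293 TREx D1 cells, force-coupled to calcium signalling, were dye-loaded with a no-wash calcium kit. Compound was pin-added after a 10 s baseline. Fluorescence was read kinetically at 1 cycle/s for 180 s, with calcium rises flagged as agonism.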
D1 potentiator = Potentiators of Human D1 Dopamine Receptor: qHTS; HEK293 TREx D1 cells, calcium flux, dopamine EC20 potentiation; D(1A) dopamine receptor (Homo sapiens), P21728; potentiation, % at 10 µM; AID 504651, 2011; actives 0.036% (n = 360,000); in the data active means potentiation above about 30%; further: 0% is about no effect
TRHR PAM = qHTS for Small Molecule Agonists and Allosteric Enhancers of Human TRH Receptor: Primary Screen for Enhancers; TRHR cells, fluo-8 calcium fluorescence, EC20 TRH enhancement; enhancement, % at 2 µM; actives 0.66% (n = 360,000); in the data active means enhancement above about 30%; further: 0% is about no effect
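Enhancer read-out: after compound pinning and an initial kinetic agonist-mode read, an EC20 of TRH (10 nM final) was injected and fluo-8 calcium signal (Ex 480/Em 530) followed at 1 s/cycle for 100 cycles in TRHR-expressing cells.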
D1 antag = Antagonist of Human D 1 Dopamine Receptor: qHTS; HEK293 TREx D1 cells, calcium flux, dopamine EC80; stronger effect = lower value; activity change, negative = inhibition, % at 10 µM; D(1A) dopamine receptor (Homo sapiens), P21728; actives 3.2% (n = 360,000); AID 504652, 2011; in the data active means activity change below about -30%; further: on the % scale 0 is the no-effect control and ±100 the full control effect
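Antagonism measured as reduced calcium response to an EC80 dopamine addition following 180 s compound pre-read; cells were inducible HEK293 Trex D1 plated overnight at 30 C, read kinetically at 1 cycle/sec.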
* hit, by the source's call; / = no result given; ! = not confirmed by another sample. Only some compounds are listed: those with a hit (about 4.6% of all), similar ones and a draw of the others. Unless noted, no stated cut-off is given here; in the data, active means activation above about 30%; inactive means the rest.

SMILES	TRHR agonist	D1 agonist	D1 potentiator	TRHR PAM	D1 antag
O=C(C1CCCCC1)N1CCCn2c1nc1ccccc12	0	7	-1	3	-45*
Cc1ccc(-n2nc3c(c2NC(=O)c2ccc(OC(C)C)cc2)CS(=O)C3)cc1 (stereo unspecified)	0	2	-6	0	-2
O=C(NC(=S)NCc1ccco1)c1ccccc1	0	2	-4	-3	-31*
CCOC(=O)c1c(NC(=O)c2cc(-c3cccc(OC)c3)on2)sc2c1CCCC2	1	0	1	5	6
Cn1c(SCc2c(F)cccc2Cl)nc2c(c1=O)SCC2	-1	2	-8	-8	-31*
CC(NC(=O)Nc1ccc([N+](=O)[O-])cc1)C(c1ccccc1)N1CCOCC1 (stereo unspecified)	-1	173*	-1	2	167
Cn1cc(CN2CCN(CCO)CC2)c(-c2ccc(Oc3ccccc3)cc2)n1	1	5	3	6	-3
COc1ccc(C)cc1S(=O)(=O)NCCN1CCOCC1	1	5	-9	40*	8
COc1ccc(CN2CCN(C(=O)c3ccc(S(=O)(=O)NCc4ccco4)cc3)CC2)cc1	0	6	-6	-11	-14
COc1ccc(/C=C/C(=O)O)cc1S(=O)(=O)NCC1CCCO1 (stereo unspecified)	0	2	5	8	-8
O=C(CSc1nc2ccccc2o1)Nc1ccccc1	-1	3	-8	-1	-37*
O=C(/C=C/c1cccc([N+](=O)[O-])c1)OCC1CCCO1 (stereo unspecified)	0	2	-2	-6	-8
Cc1cc(NO)c(C(C)C)cc1N=O	-1	36*	-10	1	-29
Cc1ccc(NC(=O)c2cnn(-c3ccccc3)c2C)c(C)c1	-1	7	-7	10	-58*
C=CCn1c(CCC(O)COCCCCC)n[nH]c1=S (stereo unspecified)	-2	1	-8	-6	6
CCOC(=O)c1cnc2ccc(Cl)cc2c1Nc1ccc(OCC)cc1	0	3	4	-4	-58*
Cc1ccc(-n2nnnc2SCC(=O)Nc2ccc(N3CCN(C)CC3)cc2)c(C)c1	-1	13	-7	-3	-60*
Cc1cccc(-c2nc(C#N)c(NCc3ccco3)o2)c1	-1	1	0	-5	-31*
CC1(C(=O)NC2CCCCC2)Cc2ccccc2C(=O)N1Cc1ccccc1Cl (stereo unspecified)	1	2	2	-5	1
COc1ccc(-c2nsc(NC(=O)c3cccc(OC)c3)n2)cc1	1	-2	6	11	13
CCCc1nnc(NC(=O)Cn2c(=O)oc3cc(Br)ccc32)s1	6	62*	-1	1	-9
C/C(=N\NC(=O)c1nnn(-c2nonc2N)c1-c1ccc2c(c1)OCO2)c1cccs1	13	183*	6	31*	62
Cc1ccc2c(c1)[nH]c1c(N3CCN(Cc4ccccc4)CC3)ncnc12	0	-1	-1	18	-17
CCOc1ccc(CCNC(=O)c2cccc(Nc3nc4ccccc4nc3-n3nc(C)cc3C)c2)cc1OCC	0	0	3	-5	-2
CC(=O)c1ccc(NC(=O)CN2C(=O)NC(C)(c3ccc4c(c3)OCCO4)C2=O)cc1 (stereo unspecified)	0	11	/	6	24
SMILES	TRHR agonist	D1 agonist	D1 potentiator	TRHR PAM	D1 antag
O=C(Nc1ccc(S(=O)(=O)N2CCc3ccccc32)cc1)C(F)(F)F	2	5	-1	-3	6
CSc1ccc(CN2CCN(C(C)C)C(CCO)C2)cc1 (stereo unspecified)	-1	0	0	-3	-35*
Nc1cc(=O)[nH]c(SCC(=O)NNC(=O)c2ccccc2)n1	0	2	-6	2	5
COc1ccc(-c2nc3c(c(SCC(=O)N4CCCCC4)n2)Cc2c(CO)cnc(C)c2O3)cc1	0	2	-6	14	4
O=C(C1CCN(S(=O)(=O)c2cccc3cccnc23)CC1)N1CCN(c2ccccc2)CC1	0	-1	-6	-5	-23
O=C(c1ccc2c(c1)N(Cc1ccccc1)C(=O)c1ccccc1S2(=O)=O)N1CCN(Cc2ccccc2)CC1	0	1	0	-3	0
CC1Cc2ccccc2C(CCc2ccccc2)=N1 (stereo unspecified)	0	2	-8	15	7
CNS(=O)(=O)c1cc(-c2nnc(Nc3ccc(NC(C)=O)cc3)c3ccccc23)ccc1C	0	1	-1	0	6
O=C(NCCN1CCN(c2ccccc2F)CC1)C1CCCN(S(=O)(=O)c2cnc[nH]2)C1 (stereo unspecified)	-1	5	/	10	-45*
O=S(=O)(c1ccc(Cl)cc1)c1nnn2c1nc(NCc1ccc3c(c1)OCO3)c1sccc12	0	0	-5	5	12
OC1(c2ccc3c(c2)OCO3)CCN(Cc2ccccn2)CC1	0	1	-4	0	-40*
COc1ccc(C(=O)CN2C3=NCCCN3c3ccccc32)cc1OC	0	0	-2	-7	-44*
NC(=O)CN(Cc1ccccc1)S(=O)(=O)c1ccc2c(c1)OCCO2	1	1	-3	-1	3
CCOc1ccc(CNC(=O)C2Cc3cc(S(=O)(=O)N4CCCCCC4)ccc3N2C(C)=O)cc1 (stereo unspecified)	-1	0	0	-5	5
O=[N+]([O-])c1cccc(NC(=S)Nc2nc(-c3ccc(Cl)cc3Cl)cs2)c1	1	7	-7	3	-31*
COc1ccc(S(=O)(=O)c2cn(CC(=O)Nc3ccccc3)c3ccc(Cl)cc3c2=O)cc1	1	6	1	11	-45*
CCCCNC(=O)C1CCCN(Cc2nc(-c3ccc(Cl)cc3)oc2C)C1 (stereo unspecified)	0	7	-4	-5	-30*
COc1ccc(CC(=O)Nc2ccc(S(=O)(=O)N(C)C3CCN(C)CC3)cc2)cc1	2	21	-2	-3	9
COc1ccc(CNC(=O)c2ccc(-c3nc(CSc4ccc(C)cc4)c(C)o3)cc2)cc1OC	1	5	-2	0	4
CCOC(=O)CN1C(=O)S/C(=C/c2ccc(N3CCCCC3)o2)C1=O	22	55*	-2	-1	11
